Test results taken from PubChem BioAssay (Tox21).
Records with an inconclusive call do not appear. Unmarked numbers belong to inactive results. Calls come from the whole dose curve.

Assay: cAMP Responsive Elements (CRE) small molecule agonists, cell-based qHTS assay (AID 1963590)
Conditions: CRE-bla HEK293T, beta-lactamase FRET ratio, 3 h; series mostly up to 92.4 µM; activation: at the top concentration
Excerpt: U.S. Tox21 Program National Center for Advancing Translational Sciences [NCATS] Division of Preclinical Innovation [DPI] U.S. Environmental Protection Agency [EPA] National Institutes of Environmental Health Sciences [NIEHS] National Toxicology Program [NTP] U.S. Food and Drug Administration [FDA] Tox21 Assay Overview: CREB (cyclic-AMP Responsive Element Binding Protein) is a cellular transcription factor. It binds to certain DNA sequences called cAMP Responsive Elements (CRE) and regulates the transcription of the genes. […] This cell line can be used to find agonists/antagonists of the cyclic AMP signaling pathway. The activation of the report gene under culture conditions can be detected by fluorescence intensity. This cell line has been used to screen the Tox21 10K compound library to identify agonists that induce oxidative stress.
Tox21 Assay Protocol Summary: CRE-bla Hek 293T cells were suspended in assay medium (DMEM containing 10% dialyzed FBS, 0.1 mM NEAA, 1 mM sodium pyruvate and 25 mM HEPES) and dispensed at 2,000 cells/5 uL /well into 1536-well black wall/clear bottom plates using a Multidrop Combi (ThermoFisher Scientific, Waltham, MA) dispenser. After the assay plates were incubated at 37 C/5% CO2 for 18 hrs, 23 nL of compounds dissolved in DMSO, positive controls or DMSO only was transferred to the assay plate by a pintool workstation (Kalypsys, San Diego, CA). After the plates were incubated at 37 C/5% CO2 for 3 hrs, 1 uL of LiveBLAzer B/G FRET substrate (Invitrogen, Carlsbad, CA) was added to each well using Bioraptr Flying Reagent Dispenser (FRD, Aurora Discovery, San Diego, CA). The plates were incubated at room temperature for 2 h.
% is set by controls: 0 for no effect and ±100 for the full control effect.

Row | Compound | activation
1 | Oc1ccc2c(c1)CCC2 | 0.283%
2 | O=C(OCCCCCCOC(=O)c1ccccc1)c1ccccc1 | -0.0525%
3 | CCn1cc(C(=O)O)c(=O)c2cc(F)c(N3CCNCC3)cc21 | -0.484% [at 42.5 µM]
4 | C[N+](C)(C)CCOC(=O)CCC(=O)OCC[N+](C)(C)C | 0.601% [at 42.5 µM]
5 | CN=C(NC#N)Nc1ccc(C2=NNC(=O)CC2C)cc1 (stereo not given) | 10.6% [at 42.5 µM]
6 | Cc1cc(N)c2cc(NC(=O)Nc3ccc4nc(C)cc(N)c4c3)ccc2n1 | 7.04% [at 42.5 µM]
7 | CC(C)(c1ccc(Oc2ccc3c(c2)C(=O)OC3=O)cc1)c1ccc(Oc2ccc3c(c2)C(=O)OC3=O)cc1 | 0.5%
8 | COC(=O)c1ccc(OC)cc1 | -0.454%
9 | CN(C)CCN1CCOCC1 | 0.0256%
10 | CNc1c2c(nn1C)CCCC2 | -1.43% [at 42.5 µM]
11 | CC(C)C[C@@H](N)C(=O)O | 0.0359% [at 19 µM]
12 | CCN(CC)C(=O)N(CC)CC | -1.05%
13 | CN1C(=O)OC(C)(C)C1=O | 0.157%
14 | CO[Si](CCCNc1ccccc1)(OC)OC | -0.0734%
15 | Cc1ccnc2ccccc12 | -0.132%
16 | C/C=C/C(=O)OCC(C)C | -0.626%
17 | CC(=O)c1cccnc1 | -0.349%
18 | [Cu+] | 10.9%
19 | CCCC(=O)OCCC(C)C | -0.736%
20 | CCCCCCCCOS(=O)(=O)O | -0.0071%

Row | Compound | activation
21 | CC/C(=C\C(=N/O)C(N)=O)C(C)[N+](=O)[O-] (stereo not given) | 0.187%
22 | Nc1cnn([C@@H]2O[C@H](CO)[C@@H](O)[C@H]2O)c(=O)n1 | 0.307%
23 | COc1ccc2nc(SCc3ncc(C)c(OC)c3C)[nH]c2c1 | 2.31% [at 42.5 µM]
24 | CCOC(=O)C(=O)OCC | 0.764%
25 | Cc1ccc(N(CCO)CCO)cc1 | 0.109%
26 | C=CC1CC2C=CC1C2 (stereo not given) | -0.653%
27 | CC(C(=O)O)c1ccc2c(c1)CC(=O)c1ccccc1S2 (stereo not given) | -1.18% [at 42.5 µM]
28 | CN1CCCCC1CCN1c2ccccc2Sc2ccc(S(C)=O)cc21 (stereo not given) | 0.111% [at 42.5 µM]
29 | O=C1OCCN1/N=C/c1ccc([N+](=O)[O-])o1 | -1.02% [at 42.5 µM]
30 | CC(C)=CCC/C(C)=C/CC/C(C)=C/CCC(=O)OC/C=C(\C)CCC=C(C)C | -0.47% [at 42.5 µM]
31 | OC1(c2ccccc2)CCNCC1 | 0.0708% [at 42.5 µM]
32 | OC[C@@H](O)[C@H](O)[C@@H](O)[C@@H](O)CO | 0.29%
33 | CC(CC(C)(C)C)CC(C)(C)CC(C)(C)C (stereo not given) | -0.493% [at 42.5 µM]
34 | CCCCCCCCCCCCCCC1CO1 (stereo not given) | -0.144%
35 | O=C(Nc1ccccc1)Nc1ccccc1 | 1.6%
36 | CC(C)(C)c1cc(CCC(=O)OCCSCCOC(=O)CCc2cc(C(C)(C)C)c(O)c(C(C)(C)C)c2)cc(C(C)(C)C)c1O | -2.16% [at 42.5 µM]
37 | O=C(O)CC(C(=O)O)S(=O)(=O)O (stereo not given) | 1.38%
38 | OC(CCN1CCCCC1)(c1ccccc1)c1ccccc1 | -2% [at 42.5 µM]
39 | CC(C)(O)C(=O)c1ccccc1 | 0.178%
40 | Cc1cc(=O)oc2cc(O[C@@H]3SC[C@@H](O)[C@H](O)[C@H]3O)ccc12 | -0.225% [at 42.5 µM]
